Results on 14 compounds are retold here after PubChem BioAssay.

One test addresses Albumin (Bos taurus) (UniProt P02769). Briefly: compounds binding labelled BSA control protein – biochemical, small-molecule microarray, Alexa647 label, 635/667 nm fluorescence, artefact control for SMM control protein annotation, profiling panel (AID 1118).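 Also: score merges 667 nm emission intensity and signal-to-noise per printed compound spot.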 The note with it: BSA-A647 binding, fluorescence 635 nm, higher = more signal.
Test [1] can be described thus: probe aXIP binding to arrayed compounds – biochemical, NeuroSMM set, 635/667 nm fluorescence, primary screen (AID 1119).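 Also: probe is the protein aXip251-270 applied at 1 µg/mL to compound-printed slides; binding of probe to printed compounds measured as 667 nm fluorescence plus signal to noise.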 The note with it: small-molecule microarray, higher = more signal, called active from +8 up or from −8 down.
Test [2] can be described thus: probe aNOTCH3 binding on compound microarray – biochemical, small-molecule microarray, 635/667 nm fluorescence, primary screen (AID 1120).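 Also: probe is a biotin-tagged antibody raised against NOTCH3 rather than NOTCH3 protein; score merges spot fluorescence near 667 nm with spot signal to noise.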 The conditions noted are these: higher = more signal.
Test [3] in a line: probe aNOTCH2 binding on compound microarray – biochemical, small-molecule microarray, 635/667 nm fluorescence, primary screen (AID 1121).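 Also: score merges feature fluorescence read at 667 nm with its signal to noise.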 The note with it: higher = more signal.
The target in test [4] is Carbonic anhydrase 2 (Homo sapiens) (UniProt P00918). Briefly: compounds binding carbonic anhydrase 2 – biochemical, small-molecule microarray, Alexa647-labelled CAII, profiling panel (AID 1122). The note with it: CAII-A647 binding fluorescence, higher = more signal.
A short description of test [5]: COS7 lysate on small-molecule microarray, probe aHis, 635 nm (AID 1123).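 Also: z-score combines 667nm fluorescence intensity with signal-to-noise per printed compound spot.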 The conditions noted are these: COS7 cell lysate, fluorescence, higher = more signal.
A short description of test [6]: probe aLAP1 signal on lysate-treated microarray – cell lysate, small-molecule microarray, COS7 lysate, primary screen (AID 1124).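 Also: lysate comes from COS7 cells expressing LAP1 and is applied at 0.3 µg/mL; score merges spot fluorescence near 667 nm with signal-to-noise over triplicate slides.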 The conditions noted are these: probe aLAP1, fluorescence, higher = more signal.
The next test concerns Sam68 (KHDRBS1). Briefly: compounds binding KHDRBS1 protein – biochemical, small-molecule microarray, 635 nm fluorescence, primary screen (AID 1125).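 Also: score merges 667 nm channel intensity with signal to noise over triplicate slides.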 The note with it: higher = more signal.
Test [7] relates to Chordin-like protein 2 (CHRDL2). Kind of test: compounds binding chordin-like 2 – biochemical, small-molecule microarray, 635 nm fluorescence, primary screen (AID 1126).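 Also: printed compound slides probed with Chrdl2 protein at 4 µg/mL for 1 h at 4 C; score merges 667 nm emission intensity with signal to noise over three replicate slides.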 The note with it: fluorescence 635 nm, higher = more signal.
Test [8] deals with Concanavalin-A (Canavalia ensiformis) (UniProt P02866). Kind of test: compounds binding concanavalin A lectin – biochemical, small-molecule microarray, Alexa647 label, 635 nm, artefact control for SMM control protein annotation, primary screen (AID 1127).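 Also: z combines 667 nm emission intensity with signal-to-noise across three replicate slides.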 The conditions noted are these: ConA-A647 binding fluorescence, higher = more signal.

The structures appear in SMILES notation. Calls of active or inactive are those of the source.

Albumin (Bos taurus), sequence (P02769 whole entry, looked up): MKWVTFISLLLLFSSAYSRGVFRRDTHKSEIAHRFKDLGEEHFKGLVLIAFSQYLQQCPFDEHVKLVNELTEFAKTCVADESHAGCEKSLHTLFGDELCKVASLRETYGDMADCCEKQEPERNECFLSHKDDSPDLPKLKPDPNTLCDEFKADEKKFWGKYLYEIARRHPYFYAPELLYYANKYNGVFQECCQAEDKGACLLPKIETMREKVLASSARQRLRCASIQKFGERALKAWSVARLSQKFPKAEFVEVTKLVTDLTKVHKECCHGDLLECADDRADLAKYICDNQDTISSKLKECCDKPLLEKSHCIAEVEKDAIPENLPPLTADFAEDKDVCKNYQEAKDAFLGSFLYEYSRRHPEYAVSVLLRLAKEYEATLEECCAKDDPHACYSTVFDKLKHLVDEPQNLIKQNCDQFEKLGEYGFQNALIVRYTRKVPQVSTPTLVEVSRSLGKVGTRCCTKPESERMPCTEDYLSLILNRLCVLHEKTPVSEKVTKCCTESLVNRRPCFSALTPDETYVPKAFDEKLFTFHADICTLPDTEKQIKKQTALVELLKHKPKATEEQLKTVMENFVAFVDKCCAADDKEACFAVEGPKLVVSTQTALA
Concanavalin-A (Canavalia ensiformis), sequence (P02866 whole entry, looked up): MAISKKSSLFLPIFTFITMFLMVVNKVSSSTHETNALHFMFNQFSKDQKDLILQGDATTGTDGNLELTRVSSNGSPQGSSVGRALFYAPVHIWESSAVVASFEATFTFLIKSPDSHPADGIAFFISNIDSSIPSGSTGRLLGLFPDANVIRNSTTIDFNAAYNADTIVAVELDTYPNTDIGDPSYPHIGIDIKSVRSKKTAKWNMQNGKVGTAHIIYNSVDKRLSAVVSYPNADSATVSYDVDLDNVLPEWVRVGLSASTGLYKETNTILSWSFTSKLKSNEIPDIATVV

In the case of `CC(C)CCC[C@@H](C)[C@H]1CC[C@@]2(C)C3=C(CC[C@]12C)[C@@]1(C)CC[C@H](OC(=O)c2ccc(Br)cc2)C(C)(C)C1CC3` (stereo not given in full), the composite z-score was -0.0217 in the test with Albumin (Bos taurus); 0.173 in [2]; -0.117 in [3]; 0.108 in test [4]; -0.28 in test [5]; 0.432 in [6]. Moreover, the results for the composite z-score (in the test with Sam68 (KHDRBS1); in test [7]; in test [8]) were 0.28, 0.498 and 0.291, respectively. The composite Z-score in [1] is -0.174 (inactive).
As to `COCCOC(=O)N1C(=O)[C@@]2(c3ccccc31)[C@H](C(=O)N1CCN(c3ncccn3)CC1)[C@H]1C(=O)O[C@H](c3ccccc3)[C@H](c3ccccc3)N1[C@@H]2c1ccc(OCCO)cc1`, the composite z-score with Albumin (Bos taurus) was 0.329; in test [2] it was 0.32; in test [3], -0.0029; in test [4], 0.512; in test [5], 1.36; in [6], 0.341. For the same compound, the composite z-score in the test with Sam68 (KHDRBS1) worked out at 1.12; in test [7], 0.292; in test [8] it was 1.13. In test [1], the composite Z-score was 2.41 (inactive).
`O=C1NCC(=O)N2[C@@H]1C[C@@H](C(=O)O)[C@H]2c1ccc(O)cc1`: the composite z-score in the test with Albumin (Bos taurus) was -0.575; in [2], 0.0397; in [3], -0.14; in [4], 0.165; in test [5] it was 2.25; in test [6], 0.0452. The composite z-score came out at 1.31 with Sam68 (KHDRBS1), 1.48 in [7] and 1.07 in test [8]. Moreover, the composite Z-score in [1] was -0.0127 (inactive).
In the case of `COc1ccc(NN2C(C(O)c3ccco3)C=CC3C(=O)N(C4CCCCC4)C(=O)C32)cc1` (stereo not given), the composite z-score was 0.749 in the test with Albumin (Bos taurus); 0.353 in test [2]; -0.115 in test [3]; 0.377 in test [4]; 1.44 in [5]; 0.564 in test [6]. Moreover, the composite z-score in the test on Sam68 (KHDRBS1) came out at 1.32; in [7] it was 0.0446; in [8], 1. In test [1], the composite Z-score was 0.0786 (inactive).
Turning to `Cc1ccc(S[C@]2(C(=O)NCc3ccccc3)CC(=O)N(C(C)C)[C@@H]2c2ccc(CO)cc2I)cc1`, the composite z-score with Albumin (Bos taurus) was 0.838; in test [2], -0.221; in test [3] it was -0.0268; in [4] it was 0.304; in test [5] it was 2.56; in test [6], 0.704. In addition, the composite z-score in the test with Sam68 (KHDRBS1) is -0.29; in [7], -1.59; in test [8] it was -1.29. Further, the composite Z-score in test [1] is 0.46 (inactive).
`O=C1C2C=CC(C(O)c3cc(C(F)(F)F)cc(C(F)(F)F)c3)N(Nc3ccc([N+](=O)[O-])cc3)C2C(=O)N1c1ccccc1` (stereo not given): the composite z-score with Albumin (Bos taurus) is 0.888; in [2] it was 0.37; in test [3] it was -0.0523; in [4] it was 0.616; in [5], 2.74; in [6] it was -0.0967. In addition, the figures for the composite z-score (in the test with Sam68 (KHDRBS1); in [7]; in test [8]) were 1.33, -0.298 and 1.15, respectively. The composite Z-score in test [1] was -0.311 (inactive).
In the case of `C=C(COC)/C(=C/C[C@@H](OC(=O)c1ccncc1)c1cccc(OCCO)c1)c1cnc2ccccc2c1`, the composite z-score is 0.716 with Albumin (Bos taurus); 0.43 in test [2]; 0.0815 in test [3]; 1.01 in [4]; 1.91 in test [5]; 0.919 in test [6]. Moreover, the values for the composite z-score (in the test on Sam68 (KHDRBS1); in [7]; in test [8]) were 1.31, 1.44 and 1.24, respectively. Further, the composite Z-score in [1] is 0.161 (inactive).
Turning to `C=CCOC(=O)[C@H]1[C@@H]2C(=O)O[C@@H](c3ccccc3)[C@@H](c3ccccc3)N2[C@@H](c2ccc(OCCOC(=O)[C@H]3C[C@H]4C(=O)N[C@@H](Cc5ccccc5)C(=O)N4[C@H]3c3cccc(OCCO)c3)cc2)[C@]12C(=O)Nc1ccc(I)cc12`, the composite z-score in the test with Albumin (Bos taurus) was -0.291; in test [2], 0.071; in test [3], -0.117; in test [4] it was 0.487; in [5] it was -0.0456; in test [6], 0.335. Moreover, the composite z-score came to 1.28 in the test with Sam68 (KHDRBS1), 1.25 in test [7] and 1.12 in test [8]. Further, in test [1], the composite Z-score was 1.02 (inactive).
In the case of `CCCC[C@@H]1C[C@H]1[C@@H](NC(=O)c1cccnc1)c1ccc(-c2ccccc2)cc1`, the composite z-score was -0.294 in the test with Albumin (Bos taurus); -0.306 in [2]; -0.174 in [3]; -0.357 in test [4]; 0.208 in test [5]; -0.193 in test [6]. For the same compound, the values for the composite z-score (in the test with Sam68 (KHDRBS1); in test [7]; in test [8]) were -0.0982, -1.56 and -0.633, respectively. In test [1], the composite Z-score is -0.0683 (inactive).
As to `[N-]=[N+]=NCc1ccccc1C[C@@]1(C(=O)N2CCCCC2)N=C(c2ccc(OCCCO)cc2)O[C@@H]1c1ccccc1N=[N+]=[N-]`, the composite z-score with Albumin (Bos taurus) is 0.79; in [2], 0.0522; in test [3], -0.13; in [4] it was 0.378; in test [5], 2.1; in test [6], -0.0562. Also, the composite z-score was 1.09 in the test with Sam68 (KHDRBS1), -0.186 in test [7] and 1.08 in [8]. Besides, the composite Z-score in test [1] is 0.131 (inactive).
As for `C=C(C(=O)CC[C@H](OC(=O)c1cccnc1)c1ccc(CO)o1)C(C)C`, the composite z-score was 0.0812 with Albumin (Bos taurus); 0.0596 in test [2]; -0.0633 in test [3]; 0.655 in test [4]; 0.403 in test [5]; 0.309 in [6]. Moreover, the composite z-score with Sam68 (KHDRBS1) stood at 0.839; in test [7] it was 0.302; in test [8], 0.645. Also, in test [1], the composite Z-score was 0.674 (inactive).
Regarding `COc1ccccc1CN1C(=O)c2ccccc2[C@@H](C(=O)NC(C)C)[C@@H]1c1ccc(CO)cc1`, the composite z-score with Albumin (Bos taurus) is -0.374; in test [2], 0.338; in [3] it was 0.103; in [4] it was 0.535; in [5] it was 2.32; in [6] it was 1.03. The composite z-score came out at 1.33 with Sam68 (KHDRBS1), 0.565 in test [7] and 1.16 in test [8]. In addition, in [1], the composite Z-score was -0.0458 (inactive).
Take `CCOC(=O)C[C@H]1[C@H](OC(=O)Cc2ccc3c(c2)OCO3)[C@@H](NC(=O)C2CCCCC2)c2cc(OCCCO)ccc2N1C(=O)c1ccc2ccccc2n1`: the composite z-score with Albumin (Bos taurus) turned out to be 0.245; in [2] it was 0.0418; in test [3], 0.358; in test [4], 0.312; in test [5], 0.746; in test [6], 0.15. Also, the composite z-score in the test on Sam68 (KHDRBS1) was determined as 1.08; in [7] it was 1.21; in test [8], 0.662. In test [1], the composite Z-score was -0.608 (inactive).
For `COC(=O)C(CC#Cc1ccc2c(c1)[C@]1(C(=O)N2)[C@H](C(=O)O)[C@H]2C(=O)O[C@H](c3ccccc3)[C@H](c3ccccc3)N2[C@@H]1c1ccccc1OCCO)C(=O)OC`, the composite z-score with Albumin (Bos taurus) came to 0.788; in test [2] it was 0.277; in test [3], 0.054; in [4], 0.684; in test [5], 1.62; in [6], 1.11. Further, the composite z-score in the test with Sam68 (KHDRBS1) was 1.32; in test [7], 0.364; in [8] it was 1.15. Besides, the composite Z-score in [1] is -0.051 (inactive).
